Laboratory results reported in PubChem BioAssay (Tox21).
Inconclusive results are not listed. A call without a number means that no potency is given here. Unmarked numbers belong to inactive results. Calls of active or inactive are those of the source. The call rests on the fitted dose curve.

Assay: Nuclear factor erythroid 2-related factor 2/antioxidant responsive element (Nrf2/ARE) small molecule agonists: luciferase reporter gene qHTS assay in human keratinocytes (AID 1919969); further: nearly all actives have a fitted effect of over 35% in size
Details: KeratinoSens HaCaT ARE-luciferase, luminescence, 24 h; series mostly up to 92.4 µM
Potency means the concentration at half of the fitted maximal effect.

Q: Which Potency does the source give for `CC(=O)CC(C)C` here?
A: inactive

Q: For `CCCCC`, which Potency is on record?
A: inactive

Q: For `CC1(C)[C@H]2CC[C@]1(C)C(=O)C2`, which Potency is on record?
A: 68.6 µM (active)

Q: For `CCCc1ccc(O)c(OC)c1`, which Potency is on record?
A: inactive

Q: With `COc1cc(OC)nc(NC(=O)NS(=O)(=O)Nc2ccccc2C(=O)N(C)C)n1` as the compound, how does the Potency read?
A: inactive

Q: With `CCCCCCCCOc1ccc(C(=O)O)cc1` as the compound, how does the Potency read?
A: 60.4 µM (active)

Q: With `CC(C=O)Cc1ccc(C(C)C)cc1` (configuration not stated) as the compound, how does the Potency read?
A: inactive

Q: For `FC1(F)C(F)(F)C(F)(F)C2(F)C(F)(C1(F)F)C(F)(F)C(F)(F)C1(F)C(F)(F)C(F)(F)C(F)(F)C(F)(F)C12F` (configuration not stated), which Potency is on record?
A: inactive

Q: Which activity, positive = activation does the source give for `NCC[C@H](O)C(=O)N[C@@H]1C[C@H](N)[C@@H](O[C@H]2O[C@H](CN)[C@@H](O)[C@H](O)[C@H]2O)[C@H](O)[C@H]1O[C@H]1O[C@H](CO)[C@@H](O)[C@H](N)[C@H]1O` here?
A: 1.57% [at 0.349 µM]

Q: With `O=C(CCCl)NCCc1ccccc1` as the compound, how does the Potency read?
A: inactive

Q: For `C=CC/C=C/C`, which Potency is on record?
A: inactive

Q: With `Nc1ccc(F)c([N+](=O)[O-])c1` as the compound, how does the Potency read?
A: inactive

Q: With `O=S(=O)(c1ccccc1)c1ccc(Cl)cc1` as the compound, how does the Potency read?
A: inactive

Q: For `COc1cc2c(cc1OC)C(=O)C(CC1CCN(Cc3ccccc3)CC1)C2` (configuration not stated), which Potency is on record?
A: inactive

Q: Which Potency does the source give for `O=CNNC=O` here?
A: inactive

Q: With `O=C(CS)Nc1ccccc1` as the compound, how does the Potency read?
A: 29.8 µM (active)

Q: With `CCCS(=O)c1ccc2nc(NC(=O)OC)[nH]c2c1` (configuration not stated) as the compound, how does the Potency read?
A: inactive
